We go through 14 compounds from PubChem BioAssay (NCI).

Assay in all cases: NCI-60 one-dose screen, 48 h (100 = growth as untreated, 0 = no growth, -100 = all killed)
What all share (conditions): 10 µM unless noted

The test system of assay [1] is NCI-H23 lung.
Assay [2] relates to NCI-H226 lung.
Assay [3] relates to NCI-H322M lung.
The test system of assay [4] is HOP-62 NSCLC.
Assay [5] deals with NCI-H460 lung.
Assay [6] concerns HOP-92 NSCLC.
Assay [7] concerns NCI-H522 lung.
The subject of assay [8] is A549/ATCC NSCLC.
Assay [9] has as its system 786-0 renal.
Assay [10] concerns COLO 205 colon.

This is part of a sample that, as a whole, favours compounds with a hit. Of some 83,000 tested, about 20% had one in any assay.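 Assay: single dose, 48 h. Readout: percent growth (0 = no net growth; negative = cell death). Active: <10.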 Unmarked numbers belong to inactive results. Activity calls are given as the source filed them.

Consider `Nc1ccccc1-c1cc2c(c3c1[nH]c1ccccc13)CCCCC2`, for which the growth in [1] was 90.5%; in assay [2] it was 117%; in assay [3], 99%; in assay [4], 105%; in [5] it was 97.2%; in assay [6], 105%. The growth in assay [7] is 84.8%; in assay [8], 95.8%; in assay [9], 89.3%; in [10], 101%.

Consider `COc1cccc2nc3n(c12)C(c1c(F)cccc1F)SC3` (stereo not given), for which the growth was 94.8% in assay [1]; 82.7% in [2]; 102% in assay [3]; 104% in [4]; 99% in [5]; 46.4% in assay [6]. In addition, the growth in assay [7] is 80.4%; in [8], 98%; in assay [9], 101%; in assay [10], 106%.

For `Cc1ncc(C(=O)Nc2ccc(CN3CCN(C)CC3)c(C(F)(F)F)c2)cc1C#Cc1ccc(N)nc1`, the growth in assay [1] was 3.94% (active); in assay [2], -3.96% (active); in assay [3], 20.1%; in assay [4], 18.7%; in [5], -60.3% (active); in assay [6], -15.9% (active). Also, the growth in assay [7] is -8.12% (active); in [8] it was 11.3%; in assay [9], -48.8% (active); in assay [10] it was 5.35% (active).

Turning to `CN(C)CCN1CCN(c2ncccc2C2Nc3ccccc3-n3cccc32)CC1` (stereo not given), the growth in [1] is 96.2%; in assay [2], 102%; in [3], 102%; in assay [4], 109%; in assay [5] it was 106%; in assay [6], 84.9%. Besides, the growth in assay [7] was 104%; in [8], 103%; in [9], 91.8%; in assay [10], -48.6% (active).

On to `Cc1onc2c(-c3ccccc3)n[nH]c(=O)c12`, for which the growth is 100% in assay [1]; 110% in assay [2]; 72.5% in [3]; 90.2% in assay [4]; 109% in assay [5]; 52.3% in assay [6]. Further, the growth in [7] was 94.4%; in assay [8], 114%; in [9], 95%; in assay [10], 146%.

As for `c1ccc(-c2nc3nonc3nc2-c2ccccc2)cc1`, the growth in assay [1] is 52.4%; in assay [2], 69.2%; in assay [3], 81.7%; in assay [4], 79%; in [5] it was 62.8%; in assay [6] it was 78%. Also, the growth in [7] was 49.2%; in [8], 76.7%; in assay [9] it was 73.8%; in assay [10], 82.6%.

Regarding `COC1=C(C)C(=O)c2c(c(CCCl)c3n2CCC3OC(C)=O)C1=O` (stereo not given), the growth is -12% (active) in assay [1]; -14.9% (active) in assay [2]; -14.8% (active) in assay [3]; -22.4% (active) in [4]; -14.3% (active) in [5]; 56.4% in assay [6]. Besides, the growth in [7] was -56.9% (active); in [8], 1.27% (active); in assay [9], -32.4% (active); in [10] it was -60% (active).

For `Cc1c(C(=O)N[C@@H](Cc2ccccc2)C(=O)C(=O)NCc2ccc(F)cc2)[nH]c2ccccc2c1=O`, the growth was 101% in assay [1]; 89% in assay [2]; 98.8% in [3]; 106% in assay [4]; 56.9% in [5]; 94.4% in assay [6]. The growth in assay [7] is 91.4%; in assay [8], 97.3%; in [9], 102%; in assay [10] it was -42.1% (active).

Turning to `FC(F)(F)c1cc(Nc2ccc3c(OCCCN4CCOCC4)cccc3n2)ccc1Cl`, the growth in assay [1] is 60.8%; in assay [2], 68.5%; in [3], 51.5%; in assay [4], 51.2%; in assay [5], 17.3%; in assay [6], 60.2%. The growth in assay [7] was 49.5%; in assay [8], 30.5%; in [9], -42.1% (active); in assay [10] it was -38.1% (active).

`Oc1c(I)cc(I)cc1CNCCCN(Cc1ccccn1)Cc1ccccn1`: the growth in assay [1] was -37% (active); in [2], -78.4% (active); in assay [3], -75.3% (active); in [4], -52.7% (active); in assay [5], -57.2% (active); in assay [6], -76.1% (active). The growth in [7] is -56.4% (active); in assay [8], -51.8% (active); in assay [9] it was -95.4% (active); in assay [10], -34.2% (active).

Turning to `C[C@]12CC[C@@H]3c4cc(OC(F)F)c(OS(N)(=O)=O)cc4CC[C@H]3[C@@H]1CC[C@@H]2O`, the growth is 24.5% in assay [1]; 54.9% in assay [2]; 42.4% in [3]; 38.7% in [4]; 12.1% in [5]; 58.6% in assay [6]. Further, the growth is 19.8% in assay [7], 29.5% in assay [8], 42.3% in assay [9] and 12.4% in [10].

For the compound `O=C1c2cccc3cccc(c23)C(=O)N1N1C(=O)c2cccc3c(NC4CCCCC4)ccc(c23)C1=O`, the growth is 90.4% in assay [1]; 94% in assay [2]; 96.4% in assay [3]; 92.6% in assay [4]; 98.8% in assay [5]; 79.9% in assay [6]. Moreover, the growth in [7] is 88.1%; in [8], 94.4%; in assay [9], 105%; in assay [10], 103%.

As for `O=C(CSc1nccc(Nc2ccc(S(=O)(=O)Nc3nccs3)cc2)n1)c1ccc(C(F)(F)F)cc1`, the growth is 88.1% in [1]; 89.2% in assay [2]; 106% in assay [3]; 113% in assay [4]; 107% in assay [5]; 90.8% in [6]. The growth is 84.4% in [7], 99.6% in [8], 99.7% in [9] and 112% in assay [10].

As to `NCCCNc1nc2ccccc2c2c(=O)c3cc(F)cc(F)c3sc12`, the growth in assay [1] was 84%; in [2] it was 92.5%; in [3], 84.5%; in assay [4] it was 78.9%; in [5] it was -75.1% (active); in [6] it was 36%. For the same compound, the growth in [7] was 92.7%; in assay [8], 78.1%; in assay [9], -88.8% (active); in assay [10] it was 63.6%.
